For assay [1], the target named is Rap guanine nucleotide exchange factor 3 (Homo sapiens) (UniProt O95398). Description: Confirmatory qHTS for antagonist of cAMP-regulated guanine nucleotide exchange factor 3 (EPAC1) (AID 1645880).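 For activity, negative = inhibition: plate controls were DMSO only for no effect and full effect of the ATA control for full effect.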 Note: nearly all actives have a fitted effect of over 55% in size. Note: potency is the fitted concentration of half-maximal effect. The settings on record: EPAC1 Rap1B-BODIPY-GDP exchange, fluorescence; activity, negative = inhibition: at 115 µM (top of the series). The gist of the method: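 Released BODIPY-GDP fluoresces less than Rap1-bound BODIPY-GDP; the signal is followed at 480/540 nm at 5-min intervals over 30 min, after 5 min at room temperature. Reactions contain 100 nM EPAC1, 250 nM RAP1B-BODIPY-GDP and 50 uM GDP; results are normalized to ATA and DMSO.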
Chain of Rap guanine nucleotide exchange factor 3 (Homo sapiens) (O95398 whole entry, looked up): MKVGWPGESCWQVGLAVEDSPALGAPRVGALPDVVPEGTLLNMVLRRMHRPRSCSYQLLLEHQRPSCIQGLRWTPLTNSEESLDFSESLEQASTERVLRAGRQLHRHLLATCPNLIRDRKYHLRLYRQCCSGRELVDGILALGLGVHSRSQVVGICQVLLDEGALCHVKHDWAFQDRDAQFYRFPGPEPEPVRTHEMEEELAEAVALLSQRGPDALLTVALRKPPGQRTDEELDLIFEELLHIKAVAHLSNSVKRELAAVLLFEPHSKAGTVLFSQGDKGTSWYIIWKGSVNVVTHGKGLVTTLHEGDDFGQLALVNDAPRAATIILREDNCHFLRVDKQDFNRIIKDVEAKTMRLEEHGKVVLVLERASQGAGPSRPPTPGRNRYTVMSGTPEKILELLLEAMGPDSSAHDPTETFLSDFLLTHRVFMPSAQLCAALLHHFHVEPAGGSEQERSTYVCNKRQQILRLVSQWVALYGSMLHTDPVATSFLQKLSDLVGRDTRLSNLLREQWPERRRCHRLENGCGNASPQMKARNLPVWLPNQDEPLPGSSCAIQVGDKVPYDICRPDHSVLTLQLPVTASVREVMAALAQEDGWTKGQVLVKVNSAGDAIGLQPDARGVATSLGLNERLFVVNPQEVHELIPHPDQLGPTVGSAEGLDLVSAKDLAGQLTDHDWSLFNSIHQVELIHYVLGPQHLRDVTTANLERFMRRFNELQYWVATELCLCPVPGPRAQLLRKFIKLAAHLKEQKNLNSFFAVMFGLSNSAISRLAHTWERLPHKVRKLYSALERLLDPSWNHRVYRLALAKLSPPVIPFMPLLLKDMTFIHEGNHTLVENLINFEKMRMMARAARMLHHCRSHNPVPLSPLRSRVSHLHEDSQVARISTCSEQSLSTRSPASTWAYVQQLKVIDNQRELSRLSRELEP

Assay [2] has the same target. The assay is described as follows: Confirmatory qHTS for agonist of cAMP-regulated guanine nucleotide exchange factor 3 (EPAC1) (AID 1645881).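 For activation: EPAC1 catalysed release of BODIPY-GDP from Rap1B seen as fluorescence loss; 100% = effect of cAMP agonist control.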 Note: nearly all actives have a fitted effect of over 75% in size. Note: potency is the fitted concentration of half-maximal effect.
The target in assay [3] is Rap guanine nucleotide exchange factor 4 (Homo sapiens) (UniProt Q8WZA2). The assay is described as follows: Confirmatory qHTS for antagonist of cAMP-regulated guanine nucleotide exchange factor 4 (EPAC2) (AID 1645885). For activity change, negative = inhibition: % is set by controls: 0 for no effect and ±100 for the full control effect. Note: nearly all actives have a fitted effect of over 25% in size. Note: potency is the fitted concentration of half-maximal effect.
Chain of Rap guanine nucleotide exchange factor 4 (Homo sapiens) (Q8WZA2 whole entry, looked up): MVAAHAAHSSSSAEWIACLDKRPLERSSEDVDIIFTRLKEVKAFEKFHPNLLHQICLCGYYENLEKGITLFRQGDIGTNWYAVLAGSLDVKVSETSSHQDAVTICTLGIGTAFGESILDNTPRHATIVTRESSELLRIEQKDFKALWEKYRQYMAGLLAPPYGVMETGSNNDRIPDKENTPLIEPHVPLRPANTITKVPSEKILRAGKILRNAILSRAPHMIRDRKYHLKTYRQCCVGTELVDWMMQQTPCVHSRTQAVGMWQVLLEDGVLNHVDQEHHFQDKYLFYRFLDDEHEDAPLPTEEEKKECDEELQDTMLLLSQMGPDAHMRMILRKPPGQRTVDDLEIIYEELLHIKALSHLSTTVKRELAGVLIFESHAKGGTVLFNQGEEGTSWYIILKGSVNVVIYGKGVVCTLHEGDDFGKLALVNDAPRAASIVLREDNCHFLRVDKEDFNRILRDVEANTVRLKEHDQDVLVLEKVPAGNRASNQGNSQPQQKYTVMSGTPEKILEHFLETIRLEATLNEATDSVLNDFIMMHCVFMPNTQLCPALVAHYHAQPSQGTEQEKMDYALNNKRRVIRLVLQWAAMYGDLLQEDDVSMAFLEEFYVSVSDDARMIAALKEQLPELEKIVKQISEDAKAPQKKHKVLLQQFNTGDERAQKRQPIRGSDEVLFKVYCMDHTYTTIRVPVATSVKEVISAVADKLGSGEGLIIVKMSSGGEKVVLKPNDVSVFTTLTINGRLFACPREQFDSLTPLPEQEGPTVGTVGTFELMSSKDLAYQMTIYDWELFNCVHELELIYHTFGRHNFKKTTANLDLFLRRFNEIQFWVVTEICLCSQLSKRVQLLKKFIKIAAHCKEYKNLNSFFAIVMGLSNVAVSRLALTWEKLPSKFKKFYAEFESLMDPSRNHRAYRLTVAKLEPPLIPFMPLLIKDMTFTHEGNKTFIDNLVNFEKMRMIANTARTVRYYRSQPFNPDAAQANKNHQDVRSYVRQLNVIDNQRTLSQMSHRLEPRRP
Assay [4] deals with Rap guanine nucleotide exchange factor 3 (Homo sapiens) (UniProt O95398). Description: Counterscreen qHTS for antagonist of cAMP-regulated guanine nucleotide exchange factor 3 (EPAC1) (AID 1645888). Note: % of control where 0% means no effect. The gist of the method:
(§1)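 Measured: fluorescence of BODIPY-GDP bound to Rap1B, which falls as exchange proceeds. Conditions include 50 uM competing GDP, 5 and 30 min reads, and a later cAMP challenge for antagonist detection.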

The target is the same in assay [5]. Description: Counterscreen qHTS for agonist of cAMP-regulated guanine nucleotide exchange factor 3 (EPAC1) (AID 1645889). For activation: % of control where 0% means no effect. Note: nearly all actives have a fitted effect of over 40% in size. Note: potency is the fitted concentration of half-maximal effect. An outline of the steps:
as §1

Assay [6] has as its target Tumor susceptibility gene 101 protein (Homo sapiens) (UniProt Q99816). Description: qHTS Assay for Iinhibitors of HIV-1 Budding by Blocking the Interaction of PTAP/TSG101: Hit Validation (AID 651600). For activity change, negative = inhibition: % is set by controls: 0 for no effect and ±100 for the full control effect. Note: nearly all actives have a fitted effect of over 70% in size. Note: potency is the fitted concentration of half-maximal effect. An outline of the steps:
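Compounds are added to the Tsg101 binding domain (10 uM final) in pH 7.5 HEPES buffer. FITC-PTAP peptide follows at 50 nM final. After 20 min at r.t., polarized FITC emission is measured.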

The results in this text go back to PubChem BioAssay (NCATS).

The structures appear in SMILES notation. Records with an inconclusive call do not appear. Values without a mark were called inactive. Calls of active or inactive are those of the source. Calls come from the whole dose curve; as a rule, active = well fitted curve in the direction sought with a large enough effect; inconclusive = small, poorly fitted or top-dose-only effect, or another doubt; inactive = no such curve, though single readings can be large; an effect the other way counts as inactive or inconclusive.

Chain of Tumor susceptibility gene 101 protein (Homo sapiens) (Q99816 whole entry, looked up, the tested form may be a part): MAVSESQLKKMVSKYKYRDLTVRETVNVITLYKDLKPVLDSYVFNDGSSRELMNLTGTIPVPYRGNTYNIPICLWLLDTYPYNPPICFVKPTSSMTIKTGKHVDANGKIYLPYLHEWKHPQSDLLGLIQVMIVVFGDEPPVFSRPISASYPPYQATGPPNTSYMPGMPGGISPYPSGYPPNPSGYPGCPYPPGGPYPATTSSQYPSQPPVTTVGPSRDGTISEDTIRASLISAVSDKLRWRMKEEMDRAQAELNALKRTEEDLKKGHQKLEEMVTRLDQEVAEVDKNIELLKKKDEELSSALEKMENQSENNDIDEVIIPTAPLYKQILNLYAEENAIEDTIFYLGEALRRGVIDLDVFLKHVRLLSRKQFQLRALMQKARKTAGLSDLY

Take `O=C1/C(=C\c2cccnc2)Sc2ccccc21`: the Potency entry in assay [1], in assay [2], in assay [3] and in assay [4] was “inactive” throughout.

Regarding `O=C(NCc1ccccc1F)c1ccc(CN2CC(=O)N3CCCCC3C2=O)cc1` (configuration not stated), the Potency entry in assay [1], in assay [2], in assay [3] and in assay [4] was “inactive” each time.

As to `COCc1ccccc1C1=CC(=O)C[C@H](c2ccc(F)cc2)C1`, the Potency result in assay [1], in assay [2], in assay [3] and in assay [4] was “inactive” each time.

As to `O=C1C=C(c2ccccc2Oc2ccccc2)C[C@@H](c2ccc3c(c2)OCO3)C1`, the Potency result in assay [1], in assay [2], in assay [3], in assay [4] and in assay [5] was “inactive” in each case.

As for `Cc1ccc(-c2noc(-c3nnn(CC(=O)Nc4cc(Cl)ccc4C)c3N)n2)cc1`, the Potency entry in assay [1], in assay [2] and in assay [4] was “inactive” in each case. The outcome in assay [3] is “inactive [at 12.7 µM]”.

For the compound `CCn1c2ccccc2c2cc(NC(=O)c3ccc(=O)oc3)ccc21`, the Potency entry in assay [1] and in assay [4] was “inactive” in each case. Further, the Potency in assay [2] was 112 µM (active). In addition, the outcome in assay [3] was “inactive [at 12.7 µM]”.

Turning to `CCOc1ccccc1N1CCN(C(=O)c2cc3c(s2)CCC3)CC1`, the Potency result in assay [1], in assay [2], in assay [3] and in assay [4] was “inactive” in each case.

Consider `CCOc1ccccc1NC(=O)N1CCC(N2CCN(Cc3ccccc3)C(=O)C2=O)CC1`, for which the Potency result in assay [1], in assay [2], in assay [4] and in assay [5] was “inactive” throughout. Further, in assay [3], the outcome was “inactive [at 12.7 µM]”.

For `CCn1nc(C)c(C(=O)Nc2cc(Oc3ccc(Cl)cc3)cc([N+](=O)[O-])c2)c1C`, the Potency result in assay [1], in assay [2], in assay [3], in assay [4] and in assay [5] was “inactive” throughout.

For the compound `COc1ccc(Cn2c(=O)cc(C)[nH]c2=S)cc1`, the Potency entry in assay [1], in assay [2] and in assay [3] was “inactive” in each case. In assay [4], the activity change, negative = inhibition is -27% [at 30.8 µM]. Further, the activation in assay [5] is -6.93% [at 30.8 µM].

`CC(=O)N1CCN(C(=O)c2[nH]c(C(F)(F)F)nc2-c2ccccc2)CC1`: the Potency entry in assay [1], in assay [2], in assay [3], in assay [4] and in assay [5] was “inactive” each time.

Consider `Cc1ccc2nc(SCC(=O)c3c(N)n(C4CC4)c(=O)[nH]c3=O)[nH]c2c1`, for which the Potency entry in assay [1], in assay [2], in assay [3], in assay [4] and in assay [5] was “inactive” each time.

Take `O=C(C(=Cc1ccccc1)c1ccccc1)c1ccccc1`: the Potency result in assay [1], in assay [2], in assay [3], in assay [4] and in assay [5] was “inactive” in each case.

On to `CCN(CC)CC#CCOC(c1ccccc1)c1ccccc1`, for which the Potency entry in assay [1], in assay [2], in assay [4] and in assay [5] was “inactive” throughout. Also, the Potency in assay [3] was 37.9 µM (active).

On to `Cc1ccc([N+](=O)[O-])cc1NC(=O)CN(C1CCCCC1)S(=O)(=O)c1ccc(Cl)cc1`, for which the Potency entry in assay [1], in assay [2], in assay [4] and in assay [5] was “inactive” throughout. Besides, the Potency in assay [3] is 8.49 µM (active).

For `CC(=O)C1=CCC(c2cccc(Cl)c2)N(S(=O)(=O)c2ccc(C)cc2)C1` (configuration not stated), the Potency result in assay [1], in assay [2], in assay [3], in assay [4] and in assay [5] was “inactive” throughout.

For the compound `CCN(CC)CCOC(=O)c1ccc(NC(=O)c2nn(-c3ccc(C)cc3)c(=O)c3c2c2ccccc2n3C)cc1`, in assay [1], the Potency is 42.6 µM (active). Besides, the Potency result in assay [2], in assay [4] and in assay [5] was “inactive” in each case. In assay [3], the outcome is “inactive [at 12.7 µM]”.

Turning to `CCn1cc(C=C2C(=O)c3ccccc3C2=O)c2ccccc21`, the Potency in assay [6] is 14.6 µM (active). Besides, the Potency entry in assay [1], in assay [2], in assay [3], in assay [4] and in assay [5] was “inactive” in each case.

With `Nc1nc2ccccc2n1S(=O)(=O)c1ccc([N+](=O)[O-])cc1`, the Potency entry in assay [1], in assay [2], in assay [3], in assay [4] and in assay [5] was “inactive” each time.

Take `Cc1cc(C)c(S(=O)(=O)N(C)c2ccccc2)c(C)c1`: the Potency entry in assay [1], in assay [2], in assay [4] and in assay [5] was “inactive” each time. The Potency in assay [3] was 23.9 µM (active).

Consider `CCCc1nn2c(=O)cc(COC(=O)c3ccc(NC(=O)COc4ccccc4F)cc3)nc2s1`, for which the Potency result in assay [1], in assay [2], in assay [3], in assay [4] and in assay [5] was “inactive” throughout.

`CCOC(=O)Nc1ccccc1C(=O)Nc1cc(C)cc(C)c1`: the Potency result in assay [1], in assay [2], in assay [3] and in assay [4] was “inactive” each time. Moreover, in assay [5], the Potency was 0.631 µM (active).

As for `Cc1ccc(-n2nc3c(=O)n(CCCC(=O)NCc4ccc(F)cc4)nc(C)c3c2C)cc1`, the Potency entry in assay [1], in assay [2], in assay [4] and in assay [5] was “inactive” in each case. Further, the outcome in assay [3] is “inactive [at 12.7 µM]”.

`COC(=O)c1c(NC(=O)c2ccc(S(=O)(=O)N3CCCCC3C)cc2)sc2c1CCN(C(C)C)C2` (configuration not stated): the Potency result in assay [1], in assay [3] and in assay [4] was “inactive” throughout. Besides, the Potency in assay [2] was 112 µM (active); in assay [5] it was 79.4 µM (active).

Regarding `CCN(CC)c1ccc(/C=c2\sc3nc4ccccc4n3c2=O)c(O)c1`, the Potency entry in assay [6], in assay [1], in assay [2], in assay [3] and in assay [4] was “inactive” in each case. Also, the Potency in assay [5] was 56.2 µM (active).

For `CCc1ccc[n+](-c2[nH]c(=O)sc2/C=N/NC([S-])=Nc2ccccc2)c1`, the Potency is 14.6 µM (active) in assay [6] and 50.1 µM (active) in assay [5]. The Potency entry in assay [1], in assay [2], in assay [3] and in assay [4] was “inactive” throughout.

`CCC(C)Cn1c(COc2ccc(OC)cc2)nc2ccccc21` (configuration not stated): the Potency entry in assay [1], in assay [2], in assay [3], in assay [4] and in assay [5] was “inactive” in each case.
